15-hLO-2 inh = inhibitors of human 15-lipoxygenase 2 (ALOX15B) | Potency, µM (titrated, usually from 57.1 µM), without a hit: at the top dose activity change, negative = inhibition, usual class: inhibitors | O15296 | purified 15hLO-2, xylenol orange hydroperoxide absorbance | 110,000 tested, 0.56% active; further: potency means the concentration at half of the fitted maximal effect; nearly all actives have a fitted effect of over 60% in size
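Screening format was qHTS against 50 nM purified 15hLO-2 in Hepes pH 7.5 with detergent. Activity follows hydroperoxide formation from 45 uM arachidonic acid, measured as 573:405 nm absorbance ratio of the ferric-xylenol orange complex.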
ALOX12 inhib = inhibitors of human 12-lipoxygenase (ALOX12) | purified 12-hLO, xylenol orange hydroperoxide absorbance | Potency, µM (doses to about 57.1 µM), for inactives: at the highest dose activity change, negative = inhibition, most hits filed as inhibitors | 150,000 tested, 0.12% active | AID 1452; further: potency means the concentration at half of the fitted maximal effect; nearly all actives have a fitted effect of over 55% in size
Target sequence (P18054 whole entry, looked up): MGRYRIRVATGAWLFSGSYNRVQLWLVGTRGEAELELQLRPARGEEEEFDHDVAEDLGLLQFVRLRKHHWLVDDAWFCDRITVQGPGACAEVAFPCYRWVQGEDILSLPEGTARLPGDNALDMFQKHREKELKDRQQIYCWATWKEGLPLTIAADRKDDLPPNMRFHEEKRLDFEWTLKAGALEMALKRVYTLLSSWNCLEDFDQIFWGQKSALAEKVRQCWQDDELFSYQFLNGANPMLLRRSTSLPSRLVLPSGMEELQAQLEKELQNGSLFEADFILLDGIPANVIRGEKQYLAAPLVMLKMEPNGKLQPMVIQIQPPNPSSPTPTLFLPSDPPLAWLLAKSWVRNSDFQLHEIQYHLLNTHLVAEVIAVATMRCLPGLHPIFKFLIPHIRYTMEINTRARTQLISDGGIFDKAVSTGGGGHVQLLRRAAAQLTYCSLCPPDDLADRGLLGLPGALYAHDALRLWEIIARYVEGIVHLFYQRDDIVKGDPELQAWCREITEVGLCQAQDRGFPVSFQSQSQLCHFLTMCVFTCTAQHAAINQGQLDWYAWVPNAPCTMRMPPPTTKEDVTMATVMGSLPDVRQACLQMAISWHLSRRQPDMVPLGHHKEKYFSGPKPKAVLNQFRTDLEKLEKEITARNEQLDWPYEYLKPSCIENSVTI
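Lipoxygenase turnover measured by absorbance at 573 and 405 nm after Fe-XO development. Human 12hLO 150 nM, arachidonate 40 uM, pH 7.0 Hepes buffer with detergent; 15 min compound preincubation, 30 min reaction.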
PNC inhibitor = inhibitors of perinucleolar compartment assembly; 140,000 tested, 3.1% active; activity change (PNC), negative = inhibition, % at 10 µM; PC3M PTB-GFP, PNC prevalence imaging, 16 h; stronger effect = lower value;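 active means readout at or below -70, meaning at least 70% loss of cells showing the perinucleolar compartment, a nuclear body marking cancer cells; inconclusive means readout between -30 and a set limit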;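 further: plate controls were DMSO wells for no effect and camptothecin positive control wells for full effect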
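PC3M cells stably expressing PTB-GFP, 750–1000 cells/well, treated 16 h at 37 °C with compound (23 nl of library stock), in duplicate. After paraformaldehyde fixation and Hoechst stain, imaged at 20x; PNC prevalence scored by image analysis.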
An asterisk follows results filed as active; ? = inconclusive; nt = no result given; [ ] = dose if it differs, or a comment. Sampled rows, rich in hits. Any-hit rate of the full collection: about 3.2%. Unless noted, the call rests on the fitted dose curve; in most records, active means well fitted curve in the direction sought with a large enough effect; inconclusive means small, poorly fitted or top-dose-only effect, or another doubt; inactive means no such curve, though single readings can be large; an effect the other way counts as inactive or inconclusive. Unless noted, on the % scale 0 is the no-effect control and ±100 the full control effect.

SMILES	15-hLO-2 inh	ALOX12 inhib	PNC inhibitor
CCOC(=O)c1ccccc1NC(=O)c1cncc(Br)c1	6.1%	-1.7%	-93.5*
CC(C)C(NC(=O)CSc1ccc(Cl)cc1)C(C)C	-3.5%	3.7%	-82.8*
O=c1cc(-c2ccccc2)nc2nc(CCc3ccccc3)[nH]n12	-1.5%	-1.8%	-106.5*
Cc1cccc(CCNC(=O)C2CCCN(S(=O)(=O)c3cccc4nsnc34)C2)c1 (stereo unspecified)	-2.7%	12.0%	-95.2*
CCOc1ccc(C2CC(=O)c3c([nH]c(C(=O)OC)c3C)C2)cc1OC (stereo unspecified)	?	-5.2%	-19.3
COc1ccc(C(=O)N2CCC[C@@]3(CCN(Cc4cc(C(F)(F)F)cc(C(F)(F)F)c4)C3)C2)cc1	11.9%	-0.5%	nt
CC1CCc2sc(C(=O)N=Nc3c(O)[nH]c4ccccc34)cc2C1 (stereo unspecified)	nt	2.9%	-17.8
O=c1cc(-c2cccc(F)c2)[nH]c2ccccc12	-0.2%[0.0915 µM]	-1.1%[0.00818 µM]	-91.5*
COc1ccnc(CSC(N)=Nc2ccccc2C(F)(F)F)c1	nt	2.5%	9.8
COC(=O)c1[nH]c2c(c1C)C(=O)CC(c1cccs1)C2 (stereo unspecified)	-3.6%	-2.5%	-85.5*
COc1ccc2nc(SCC(=O)Nc3ccccc3)[nH]c2c1	nt	-19.2%	-107.2*
c1ccc(-n2ncc3c(NCc4ccco4)ncnc32)cc1	9.1%	-3.1%	30.8
C=CCOc1nc2c(c(=O)n(C)c(=O)n2C)n1C	1.3%	-0.2%	-0.8
C/C(Cn1cnc([N+](=O)[O-])n1)=N\NC(=O)c1ccc(F)cc1	nt	-3.5%	14.0
O=C(Nc1nccs1)c1ccc(-c2ccc(Cl)cc2Cl)o1	nt	3.6%	?
CCOc1ccc(-n2cc(C(=O)N3CCCCCC3)c3cc(OC)c(OC)cc3c2=O)cc1	-2.9%	-0.9%	-7.9
CN(N=O)C(=O)N[C@H]1C(O)C(O)C(CO)O[C@@H]1O (stereo partly specified)	-4.2%	2.0%	nt
O=C(/C=C/c1ccc(O)c(O)c1)O[C@@H](C(=O)O)[C@@H](OC(=O)/C=C/c1ccc(O)c(O)c1)C(=O)O	9.3%	-7.9%	nt
O=S(=O)(c1ccccc1)N1CCC2(CCN(c3ncccn3)CC2)CC1	8.3%	-4.1%	nt
Cc1cc2nnc(SCc3ccccc3)n2c(N)n1	-7.9%	-2.4%	0.5
O=C(NCc1cccs1)C1CCCCC1	0.3%	-3.1%	?
CCn1c(SC(=O)NC2CCCCC2)nnc1-c1cccs1	?	4.9%	11.9
Cc1cc(N2C(=O)C3C4CC(C(Br)C4Br)C3C2=O)no1 (stereo unspecified)	nt	-2.0%	-29.1
O=C(Nc1cccc2cccnc12)c1cccnc1	1.2%	-1.3%	-85.3*
O=C(CSc1nnc(Cn2c(=O)sc3ccccc32)n1-c1ccccc1)Nc1nccs1	nt	0.2%	41.5
SMILES	15-hLO-2 inh	ALOX12 inhib	PNC inhibitor
Cc1ccc(S(=O)(=O)N(CC(=O)O)Cc2cccc(C)c2)cc1	nt	0.2%	nt
Cc1ccc(C(=O)Nc2c(C)n(C)n(-c3ccccc3)c2=O)cc1S(=O)(=O)N1CCOCC1	14.5%	-0.1%	26.5
CCN(CC)CCCCn1c(-c2ccccc2)nc2c(Nc3ccccc3)nc(C)nc21	3.8%	-1.0%	nt
S=c1[nH]nc(-c2ccco2)n1C1CCCCC1	nt	2.1%	-84.7*
O=C(O)C1CCN(S(=O)(=O)c2cccnc2)CC1	-3.6%	2.6%	25.6
Cc1cc2ccccc2n1CCNC(=O)Cc1cccc2ccccc12	2.1%	-9.1%	-108.4*
CCOC(=O)Nc1ccc2c(CN3C(=O)NC4(CCCC4)C3=O)cc(=O)oc2c1	nt	0.7%	-100.0*
CC(=O)NCCn1c(C)cc2ccccc21	-5.9%	-1.4%	?
COC(=O)Cc1nnc(NC(=O)C(C)C)s1	6.3%	-1.0%	?
CCc1ccc(NC(=S)Nc2ccc3cn[nH]c3c2)cc1	nt	0.4%	11.0
Cc1nn(C(=O)c2cccc([N+](=O)[O-])c2)c(C)c1Sc1ccccc1	-2.2%	2.7%	8.6
COc1ccc(-n2cc(-c3ccccc3)nc2SC)cc1	nt	-1.3%	-84.9*
CC(C)CC(OC(=O)c1cccs1)C(=O)NCc1ccco1 (stereo unspecified)	-24.1%	-9.9%	-18.0
Cc1cccc(C(=O)Nc2ccc(O)c3c(=O)cc(-c4ccccc4Cl)oc23)c1	nt	3.4%	60.3
CC1=NOC(=O)/C1=C\c1ccc(-c2ccc(Cl)cc2Cl)o1	7.94µM*	-29.4%	67.2
Cc1cc(=O)c2ccccc2n1CC(=O)NCc1ccccc1	nt	-0.3%	-95.9*
CS(=O)(=O)N(Cc1ccc(Cl)cc1)c1ccc(C(=O)Nc2cccnc2)cc1	15.1%	-17.9%	?
COC(=O)C1=C(C)NC(=O)C1(NS(=O)(=O)c1ccc(NC(C)=O)cc1)C(F)(F)F (stereo unspecified)	-2.3%	10.5%	-6.6
Cc1cc(C(=O)OCC(=O)N2c3ccccc3CC2C)c(C)o1 (stereo unspecified)	-3.4%[11.4 µM]	1.7%	?
O=c1c(-c2ccccc2)nc2cnc(Nc3ccccc3)nc2n1Cc1cccs1	0.4%	nt	nt
Cn1cccc1C(=O)N1CCC2(CCCN(c3ccc(-c4ccccc4)cc3)C2)CC1	-5.0%	-7.1%	nt
COC(=O)/C(=C/c1cccnc1)NC(=O)c1ccccc1	nt	1.4%	?
O=C(NCc1ccco1)c1ccc(=O)oc1	1.7%	2.4%	-82.9*
COC(=O)NC(CCc1ccccc1)C(C(C)=O)C(=O)OC (stereo unspecified)	nt	2.7%	nt
CCOCCCNC(=O)C(c1ccccc1)N(Cc1ccc2c(c1)OCO2)C(=O)CNC(C)=O (stereo unspecified)	8.1%	2.9%	-13.0
SMILES	15-hLO-2 inh	ALOX12 inhib	PNC inhibitor
Fc1ccc(NC(=S)Nc2ccc(Br)cc2)cc1	nt	-9.5%	-29.9
COC(=O)C1(O)CC(CC(C)C)=NN1C(=O)c1ccccc1 (stereo unspecified)	9.2%[11.4 µM]	-1.1%	-124.4*
O=C1Nc2ccc(Br)cc2C1(O)Cc1ccccn1 (stereo unspecified)	nt	2.3%	-113.7*
NNC(=O)c1cc(Br)cs1	nt	0.0%	-5.9
COCCN(CCOC)C(=O)c1ccc(Cc2nc3ccccc3[nH]2)cc1	nt	-5.9%	nt
CC(=O)c1cc(CN2C(=O)CCC2=O)cs1	-5.2%	2.8%	?
COc1cc(C)ccc1OCCOc1cc(C)ccc1Cl	15.8µM*	?	-11.1
N#Cc1cccc(C(c2nnnn2C2CCCC2)N2CCC(Cc3ccccc3)CC2)c1 (stereo unspecified)	nt	2.9%	-100.0*
CCOc1ccc(NS(=O)(=O)c2cc(OCC(N)=O)c(C)cc2Cl)cc1	nt	-4.6%	-14.3
CCOC(=O)c1c(Nc2ccccc2N)cc(C)nc1C	-2.6%	2.8%	-106.5*
Cc1cc(C)c(C)c(OCC(=O)NCC2CCCO2)c1 (stereo unspecified)	-4.1%	5.3%	-90.4*
CC/C(=N\NC(=S)Nc1cc(C)ccc1C)c1ccc(OC(F)F)cc1	nt	?	86.3
CC1(C)Cc2ccccc2-c2c1c(=O)n(Cc1ccccc1)c1nnnn21	nt	0.7%	-100.0*
CCCCC/C=C\C=C\[C@@H](O)CCCCCCCC(=O)O	nt	1.7%	nt

From PubChem
